Assay outcomes (PubChem BioAssay)
Vif imaging = HIV Vif inhibition. HEK293T cells, Vif self-association by quenched fluorescence, imaging, 24 h. inhibition, % at 7.49 µM. hit rate 0.35% among 340,000. AID 602346; in the data active = inhibition above about 50%, passing the limit was not always enough; inconclusive = no clear call, values can overlap the other calls; inactive = below about 31%
DSG3 Ab inh = blocks pemphigus antibody binding to human desmoglein-3 | P32926 | DSG3-coupled beads, scFv-anti-DSG3-GFP binding, flow cytometry; stronger effect = lower value | binding (percent of control), % at 10 µM | hit rate 0.48% among 310,000;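 active = binding more than 3 SD below its plate's average and above zero; inconclusive = below that plate limit but binding exactly zero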
ATG4B inh = ATG4B (human) cysteine protease inhibition. Q9Y4P1. AID 504462. hit rate 0.51% among 340,000. inhibition, % at 8.33 µM. ATG4B cleavage of LC3-PLA2, NBD-HPC fluorescence, 1 h; in the data active = inhibition above about 40%
Target sequence (Q9Y4P1 whole entry, looked up): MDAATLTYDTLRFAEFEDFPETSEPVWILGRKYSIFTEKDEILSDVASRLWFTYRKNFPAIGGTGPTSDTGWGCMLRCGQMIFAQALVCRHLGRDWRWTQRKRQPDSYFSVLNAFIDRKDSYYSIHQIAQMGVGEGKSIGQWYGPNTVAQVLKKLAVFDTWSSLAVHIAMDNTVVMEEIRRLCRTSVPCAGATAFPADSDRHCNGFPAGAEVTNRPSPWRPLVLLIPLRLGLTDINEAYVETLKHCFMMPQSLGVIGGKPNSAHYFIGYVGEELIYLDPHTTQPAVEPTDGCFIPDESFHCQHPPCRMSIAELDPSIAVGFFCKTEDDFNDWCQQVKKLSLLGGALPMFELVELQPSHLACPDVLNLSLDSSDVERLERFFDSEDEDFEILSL
NSD2 HMT inh = NSD2 (human) methyltransferase inhibition | O96028 | NSD2 peptide methylation, AlphaScreen, 120 min | inhibition, % at 12.5 µM | hit rate 0.54% among 310,000 | AID 743445; in the data active = inhibition above about 50%
CaV13 FRET inh = Primary screen for inhibitors of IQ motif and Ca2+-dependent inactivation inhibitor domain binding in CACNA1D, Förster resonance energy transfer in living cells, …; inhibition, % at 12.3 µM; hit rate 0.098% among 340,000; HEK cells, CFP/YFP FRET ICDI-IQ, plate reader, 10 min; percent FRET-ratio fall versus neutral wells;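 active = mean replicate inhibition of at least 30% and at least 1% of replicates passing that level; inconclusive = only one of the two criteria is met; inactive = neither criterion is met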
N-glyco inh = N-linked glycosylation inhibition; AID 588692; D54 ERlucT glycosylation luciferase reporter, 24 h; percent of 100 nM tunicamycin response; hit rate 0.23% among 360,000; reporter increase, % at 12.5 µM;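 active = mean luciferase reporter signal, scaled so untreated is 0 and the glycosylation-blocking control 100, at or above a set limit in every replicate; inconclusive = mean reaches the limit but not every replicate does; inactive = mean below the limit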;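 also: luciferase carries N-glycosylation sites so blocking glycosylation raises the light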
AlphaScreen art = interferes with AlphaScreen signal, flagging NSD2 false positives; AlphaScreen artifact counterscreen, preloaded methylated H4 peptide; AC35, µM (highest dose often 10 µM); hit rate 9.4% among 1,500; shares compounds with NSD2 HMT inh; call rule not given here
Large screens that a line does not name were inactive (follow-up assays come after a bar, where shown). A selection: hits, their analogues and other compounds. The true share with any hit is near 1.9%.

Cc1ccc(S(=O)(=O)Nc2cccc(-n3cnnn3)c2)cc1C(=O)O	none
O=C(CN(C(=O)c1csnn1)c1ccc(F)c(Cl)c1)NC1CCCCC1	NSD2 HMT inh 88 | AlphaScreen art inactive
C=CCC1CCCCC1=C(C#N)c1ccccc1 (stereo not drawn)	NSD2 HMT inh 53.3 (no result: Vif imaging, ATG4B inh) | AlphaScreen art inactive
Cc1[nH]n(-c2ccccc2)c(=O)c1C(C[N+](=O)[O-])c1ccc(F)cc1 (stereo not drawn)	NSD2 HMT inh 64.8 | AlphaScreen art inactive
COC(=O)c1ccc(-n2nnnc2SCC(=O)NCc2cccc(C(=O)O)c2)cc1	NSD2 HMT inh 106.8 | AlphaScreen art inactive
Cc1[nH]c2ccc(C(=O)N3CCN(Cc4ccccc4)CC3)cc2c1C	none
Cc1cccc(NC(=O)C2CCN(C(=O)NCc3ccccc3)CC2)c1C	NSD2 HMT inh 66 | AlphaScreen art inactive
Cc1ccccc1NC(=S)Nc1cccc2cnccc12	NSD2 HMT inh 103.9 (no result: DSG3 Ab inh) | AlphaScreen art inactive
CC(C)NC(=O)N(C)C[C@@H]1Oc2ccc(NC(=O)Nc3ccc(C(F)(F)F)cc3)cc2CC(=O)N([C@H](C)CO)C[C@@H]1C	none (no result: NSD2 HMT inh)
Cc1ccccc1NC(=O)Cc1nc(COC(=O)c2ccc([N+](=O)[O-])cc2)cs1	none
N=C1/C(=C\c2coc3ccccc3c2=O)C(=O)N=C2SC(c3ccncc3)=NN12	NSD2 HMT inh 97.9 | AlphaScreen art inactive
CCOC(=O)C(CCCCP(=O)(c1ccccc1)c1ccccc1)(NC(C)=O)C(=O)OCC	none (no result: DSG3 Ab inh)
COc1cc(NC(=O)c2ccccc2)c(OC)cc1NC(=O)CSc1[nH]c(=O)cc(C)c1C#N	NSD2 HMT inh 129.9 | AlphaScreen art inactive
O=c1c2c([nH]n1-c1ccccc1)CCCC2	none
Cc1ccc(Nc2nnc(SCC(=O)Nc3ccc(S(=O)(=O)N4CCOCC4)cc3)s2)cc1	NSD2 HMT inh 62 | AlphaScreen art inactive
Fc1ccccc1NC(=S)Nc1cccc2cnccc12	NSD2 HMT inh 99.3 | AlphaScreen art inactive
Cc1cc(C)c(NC(=S)N(C)C)cc1C	NSD2 HMT inh 56 | AlphaScreen art inactive
CC1CCN(C(=O)CN(Cc2ccc(Cl)cc2)S(C)(=O)=O)CC1	NSD2 HMT inh 62 | AlphaScreen art inactive
CSC1=NSC2=NC(=O)/C(=C\c3coc4ccccc4c3=O)C(=N)N12	NSD2 HMT inh 74.4 (no result: DSG3 Ab inh) | AlphaScreen art inactive
O=C(CCCn1c(=S)[nH]c2cc3c(cc2c1=O)OCO3)N1CCN(c2ncccn2)CC1	none
CC[C@@H]1C=C(C(=O)O)[C@H](c2ccc3c(c2)OCO3)N1S(=O)(=O)c1ccc(C)cc1	none (no result: NSD2 HMT inh)
O=C(O)c1cccc(-n2cccc2/C=C2/SC(=O)N(CC(=O)N3CCCC3)C2=O)c1	NSD2 HMT inh 61 | AlphaScreen art inactive
CCCCCCCCN1C(=O)[C@H](CC(=O)N2CCN(C(=O)C3CC3)CC2)C[C@@]2(C(=O)OC)CC(C)(C)CC=C12	none (no result: Vif imaging, DSG3 Ab inh, ATG4B inh, NSD2 HMT inh, N-glyco inh)
O=C(c1ccccc1F)N(Cc1cccs1)C1CCS(=O)(=O)C1 (stereo not drawn)	NSD2 HMT inh 84.9 (no result: DSG3 Ab inh) | AlphaScreen art inactive
COc1ccc(C(c2c(C)[nH]n(-c3ccccc3)c2=O)c2c(C)[nH]n(-c3ccccc3)c2=O)cc1OC	NSD2 HMT inh 97.5 | AlphaScreen art inactive
COC(=O)c1cc(Br)c(=O)n(CCc2ccccc2)c1	none (no result: CaV13 FRET inh)
Cc1ccccc1OCC(=O)N/N=C/c1ccc([N+](=O)[O-])o1	none
COc1ccc(NC(=O)CN2CCN(S(=O)(=O)N3CCCCCC3)CC2)cc1	NSD2 HMT inh 74 (no result: DSG3 Ab inh) | AlphaScreen art inactive
O=C(CSCC(=O)N1CCOCC1)Nc1nc(-c2ccccc2)cs1	NSD2 HMT inh 53 | AlphaScreen art inactive
COc1ccc(-c2csc(N(Cc3ccco3)C(=O)c3cccs3)n2)cc1	none (no result: NSD2 HMT inh)
CC(C)[n+]1ccn(C2=C([O-])c3ccccc3C(=O)/C2=N\S(=O)(=O)c2ccccc2)c1	NSD2 HMT inh 95.9 (no result: DSG3 Ab inh) | AlphaScreen art inactive
Cc1c(NC(=O)CN2C(=O)C(=O)c3ccccc32)c(=O)n(-c2ccccc2)n1C	NSD2 HMT inh 56.0 (no result: CaV13 FRET inh) | AlphaScreen art inactive
CC(=O)c1ccc(NC(=O)CN2CCN(c3ncccn3)CC2)cc1	none (no result: DSG3 Ab inh)
ClN=C1C=CC=CC1=NCl	NSD2 HMT inh 108 (no result: DSG3 Ab inh, ATG4B inh, CaV13 FRET inh) | AlphaScreen art inactive
CC(=O)Nc1ccc(C=NNc2ccc([N+](=O)[O-])cc2S(=O)(=O)Nc2ccccc2C(=O)O)cc1	none (no result: DSG3 Ab inh)
O=C1CC2(CCCC2)CC(=O)N1c1ccccc1	none (no result: DSG3 Ab inh)
Cc1ccc(S(=O)(=O)NCCCCCC(=O)Nc2nccs2)cc1	none (no result: CaV13 FRET inh)
COc1ccccc1C(=O)NC1CCCc2ccccc21 (stereo not drawn)	none (no result: DSG3 Ab inh)
CCOc1cc2c(C#N)c(N3CCOCC3)nc(N)c2c(N)n1	NSD2 HMT inh 70.4 (no result: CaV13 FRET inh) | AlphaScreen art inactive
Cc1ccc(O)c(NC(=O)/C=C/C(=O)O)c1	none
CSCCC(NC(=O)c1ccc([N+](=O)[O-])cc1Cl)C(=O)OCC(=O)N1CCN(C(C)=O)CC1 (stereo not drawn)	DSG3 Ab inh inconclusive
Cc1nn(-c2ccccc2)c(C)c1/C=N/NC(=O)CSc1nc2ccccc2c(=O)n1-c1ccc(Br)cc1	none (no result: Vif imaging)
O=C(Nc1ccccc1F)c1ccc(C(=O)c2ccccc2)cc1	none (no result: CaV13 FRET inh)
COc1ccc(S(=O)(=O)N2CCCCC2)cc1NC(=O)Cc1ccsc1	NSD2 HMT inh 51.0 | AlphaScreen art inactive
CNCCCC12CCC(c3ccccc31)c1ccccc12	NSD2 HMT inh 84 | AlphaScreen art inactive
COC(=O)c1ccc(Cn2cnc3c(sc4nc(N5CCOCC5)c5c(c43)CCCC5)c2=O)o1	NSD2 HMT inh 75 (no result: Vif imaging, CaV13 FRET inh) | AlphaScreen art inactive
O=C(O)C=C1C2CC3CC(C2)CC1C3	NSD2 HMT inh 50 | AlphaScreen art inactive
O=C(c1cc2ccccc2oc1=O)N(Cc1cccs1)Cc1cccs1	none (no result: DSG3 Ab inh)
CCNc1nc(N)nc(-c2cc(Cl)ccc2O)n1	none (no result: CaV13 FRET inh)
COc1ccc(CN(C(=O)c2cccc(OC)c2)C2CCS(=O)(=O)C2)cc1 (stereo not drawn)	NSD2 HMT inh 52.0 | AlphaScreen art inactive
CNCCCC1Sc2ccccc2Oc2ccccc21 (stereo not drawn)	NSD2 HMT inh 72 | AlphaScreen art inactive
